The results in this text go back to ChEMBL document CHEMBL4808148, “HDAC6 screening dataset using tau-based substrate in an enzymatic assay yields selective inhibitors and activators” (2021).

Screen size: about 5,600 compounds; about 390 (7%) showed an effect of 50% or more. The list comes from a sample in which strong results are over-represented; it also holds similar structures and randomly drawn compounds.

The assay has as its target T1, Protein deacetylase HDAC6 (Homo sapiens) (UniProt Q9UBN7).
T1 sequence (whole entry): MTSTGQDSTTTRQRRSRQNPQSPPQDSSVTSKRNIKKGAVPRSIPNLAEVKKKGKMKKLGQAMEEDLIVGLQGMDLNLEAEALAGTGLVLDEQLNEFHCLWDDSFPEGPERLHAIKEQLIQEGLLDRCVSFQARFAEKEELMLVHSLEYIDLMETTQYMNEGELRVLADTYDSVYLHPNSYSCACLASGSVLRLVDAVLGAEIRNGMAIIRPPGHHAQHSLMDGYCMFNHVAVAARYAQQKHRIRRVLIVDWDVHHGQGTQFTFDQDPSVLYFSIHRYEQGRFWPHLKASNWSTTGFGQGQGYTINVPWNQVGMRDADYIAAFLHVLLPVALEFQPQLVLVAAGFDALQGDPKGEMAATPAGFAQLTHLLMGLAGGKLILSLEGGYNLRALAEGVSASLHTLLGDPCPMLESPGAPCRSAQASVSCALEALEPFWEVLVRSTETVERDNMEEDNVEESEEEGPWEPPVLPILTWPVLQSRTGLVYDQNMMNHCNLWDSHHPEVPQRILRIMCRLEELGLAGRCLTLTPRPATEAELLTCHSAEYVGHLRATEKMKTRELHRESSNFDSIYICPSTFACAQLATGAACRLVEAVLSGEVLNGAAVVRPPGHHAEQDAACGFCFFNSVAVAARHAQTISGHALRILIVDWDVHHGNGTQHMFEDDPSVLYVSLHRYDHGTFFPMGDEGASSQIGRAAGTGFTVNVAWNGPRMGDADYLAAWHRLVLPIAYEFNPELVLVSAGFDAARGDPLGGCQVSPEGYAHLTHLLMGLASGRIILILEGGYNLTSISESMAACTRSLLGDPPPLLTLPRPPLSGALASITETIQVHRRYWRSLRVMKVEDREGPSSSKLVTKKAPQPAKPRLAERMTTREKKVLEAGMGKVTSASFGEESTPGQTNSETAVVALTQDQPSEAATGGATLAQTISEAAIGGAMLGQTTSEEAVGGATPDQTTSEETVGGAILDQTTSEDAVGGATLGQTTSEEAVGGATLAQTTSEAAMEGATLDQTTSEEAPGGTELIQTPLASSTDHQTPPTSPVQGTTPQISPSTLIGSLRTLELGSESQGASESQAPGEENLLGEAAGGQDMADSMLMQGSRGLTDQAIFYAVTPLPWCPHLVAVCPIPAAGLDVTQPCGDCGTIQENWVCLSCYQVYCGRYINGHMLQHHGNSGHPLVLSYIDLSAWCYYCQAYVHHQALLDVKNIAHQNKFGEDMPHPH
Particulars: at 10 µM.
As for `CCCCN(CCCC)C(=O)CN1C[C@H](c2ccc3c(c2)OCO3)[C@@H](C(=O)O)[C@@H]1c1ccc(OC)cc1`, the inhibition is 34.1%.

For the compound `CO/N=C(\C(=O)N[C@@H]1C(=O)N2C(C(=O)O)=C(CSc3nc(C)c(CC(=O)O)s3)CS[C@H]12)c1csc(N)n1`, the inhibition is 2.2%.

`O=S(=O)(c1ccccc1F)N1CCOc2c(N3CCNCC3)cccc21`: the inhibition was 3.08%.

On to `O=C(NO)c1cnc(N2CCN(S(=O)(=O)c3ccc4ccccc4c3)CC2)nc1`, for which the inhibition was 102%.

For `CCC[C@@H]1CC(=O)N([C@@H](CC)C(N)=O)C1`, the inhibition is 29.1%.

As to `O=C(Nc1ncc(SCCN2CCCC2)s1)[C@]1(c2ccc(S(=O)(=O)C3CC3)cc2)C[C@H]1C1CCCCC1`, the inhibition is -4.35%.

`COC(=O)[C@H](Cc1ccc([N+](=O)[O-])cc1)NC(=O)c1cccc2ccccc12`: the inhibition was determined as 10.5%.

With `CC(C)OC(=O)CNC(=O)[C@H](CS)NC(=O)CC[C@H](N)C(=O)O`, the inhibition was 45.1%.

Turning to `C[C@H](Cc1ccc2c(c1)OC(C(=O)O)(C(=O)O)O2)NC[C@H](O)c1cccc(Cl)c1`, the inhibition was 16.3%.

With `CCN1CCCC(OC(=O)C(c2ccccc2)c2ccccc2)C1` (stereo not drawn), the inhibition was -1.02%.

Turning to `Cc1cc(/C=C2\SC(=O)N(c3ccccc3)C2=O)c(C)n1-c1cccnc1`, the inhibition was determined as 96.7%.

Turning to `C=CC(=O)N1CCC[C@@H](n2nc(-c3ccc(Oc4ccccc4)cc3)c3c(N)ncnc32)C1`, the inhibition came out at 73%.

Turning to `O=C(O)C1CSCN1` (stereo not drawn), the inhibition was determined as 8.04%.

On to `O=C(Nc1ccc(S(=O)(=O)C(F)(F)F)cc1)C1=CCN(c2ncccc2C(F)(F)F)CC1`, for which the inhibition came to 8.48%.

Regarding `CC(C)C(N)=O`, the inhibition came out at 26.5%.

On to `CN1CCC2=C(C1)C(c1ccccc1)c1ccccc12` (stereo not drawn), for which the inhibition came to -8.99%.

With `Nc1c(CC(=O)O)cccc1C(=O)c1ccc(Br)cc1`, the inhibition stood at 69.8%.

Turning to `O=C1c2cccc(O)c2C(=O)c2c(O)cc(CO)cc21`, the inhibition was found to be 53.1%.

For `O=C(NCCN1CCC(n2c(=O)[nH]c3ccccc32)CC1)c1cc2cc(F)ccc2[nH]1`, the inhibition amounted to 22.7%.

In the case of `CCC(=O)NO`, the inhibition worked out at 83.8%.

As for `C[C@H](N)C(=O)NCC(=O)N[C@H]1CSSC[C@@H](C(=O)O)NC(=O)[C@H](CO)NC(=O)[C@H]([C@@H](C)O)NC(=O)[C@H](Cc2ccccc2)NC(=O)[C@H]([C@@H](C)O)NC(=O)[C@H](CCCCN)NC(=O)[C@H](Cc2c[nH]c3ccccc23)NC(=O)[C@H](Cc2ccccc2)NC(=O)[C@H](Cc2ccccc2)NC(=O)[C@H](CC(N)=O)NC(=O)[C@H](CCCCN)NC1=O`, the inhibition is 15.2%.

`Cc1cc(SCc2sc(-c3ccc(C(F)(F)F)c(F)c3)nc2C)ccc1OCC(=O)O`: the inhibition came out at 66.5%.

With `CCCCCCCCCC(=O)OCCN1CCN(CCCN2c3ccccc3Sc3ccc(C(F)(F)F)cc32)CC1`, the inhibition stood at 1.38%.

As to `COc1cc(CN2CCN(c3ccc(F)cc3)CC2)cc(OC)c1OC`, the inhibition turned out to be 16.8%.

With `O=C1NC(=O)c2c1c1c3ccccc3n3c1c1c2c2ccccc2n1C1CCC3O1`, the inhibition came to 1.84%.

With `CO[C@@H]1[C@H](O)[C@@H](CO)O[C@H]1n1cnc2c(NC3CCCCC3)ncnc21`, the inhibition came to 13.2%.

In the case of `N[C@@H](CSCC(=O)O)C(=O)O`, the inhibition came out at 17.8%.

`CC(=O)O[C@]1(C(C)=O)CC[C@H]2[C@@H]3C=CC4=CC(=O)CC[C@]4(C)[C@H]3CC[C@@]21C`: the inhibition was 31.5%.

The inhibition is the change of the read-out against control, counted positive when it falls.
